# Compound activity: PubChem BioAssay, National Center for Advancing Translational Sciences (NCATS)
# Hits are enriched below; roughly 19% of the tested compounds scored in any of these assays.
# TDP1 cell noCPT = qHTS for Inhibitors of human tyrosyl-DNA phosphodiesterase 1 (TDP1): qHTS in cells in absence of CPT; DT40 Tdp1-/- hTDP1 cells, no CPT, ATP luminescence, 48 h; Potency, µM (highest dose often 46.2 µM), without a hit: at the top dose activity change, negative = growth inhibition, actives largely listed as inhibitors; actives 15% (n = 420,000); AID 686978, 2013; note: potency is the fitted concentration of half-maximal effect; % is set by controls: 0 for no effect and ±100 for the full control effect; nearly all actives have a fitted effect of over 55% in size
#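 Compound effects on proliferation are scored in DT40 Tdp1-/-;hTDP1 cells in the absence of CPT. ATP levels (CellTiter-Glo luminescence) are recorded after a ≥48 hr, 37 °C incubation.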
# TGFb inhibitor = blocks TGF-b signaling; actives 1.2% (n = 410,000); HepG2 CAGA-GFP TGF-b/SMAD3 reporter, GFP fluorescence, 18 h; TGF-beta stimulated, 500 pg/mL final; Potency, µM (titrated, usually from 46.1 µM), for inactives: at the top dose activity, negative = inhibition, usual class: inhibitors; note: potency is the fitted concentration of half-maximal effect; % is set by controls: 0 for no effect and ±100 for the full control effect; nearly all actives have a fitted effect of over 65% in size
#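 HEPG2 CAGA-GFP reporter cells (1000/well, DMEM with 1% FBS) received compounds, then recombinant TGF-beta at 500 pg/mL final for 18 hours at 37 degrees C. Per-cell GFP summed per well was normalised to unstimulated and stimulated DMSO controls before curve fitting.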
# TDP1 block = TDP1 (human) enzyme inhibition; Potency, µM (highest dose often 130 µM), inactives show at the highest dose activity change, negative = inhibition, usual class: inhibitors; recombinant TDP1, AlphaScreen DNA substrate cleavage; actives 0.28% (n = 350,000); note: potency is the fitted concentration of half-maximal effect; % is set by controls: 0 for no effect and ±100 for the full control effect; nearly all actives have a fitted effect of over 40% in size
# Target sequence (Q9NUW8 whole entry, looked up): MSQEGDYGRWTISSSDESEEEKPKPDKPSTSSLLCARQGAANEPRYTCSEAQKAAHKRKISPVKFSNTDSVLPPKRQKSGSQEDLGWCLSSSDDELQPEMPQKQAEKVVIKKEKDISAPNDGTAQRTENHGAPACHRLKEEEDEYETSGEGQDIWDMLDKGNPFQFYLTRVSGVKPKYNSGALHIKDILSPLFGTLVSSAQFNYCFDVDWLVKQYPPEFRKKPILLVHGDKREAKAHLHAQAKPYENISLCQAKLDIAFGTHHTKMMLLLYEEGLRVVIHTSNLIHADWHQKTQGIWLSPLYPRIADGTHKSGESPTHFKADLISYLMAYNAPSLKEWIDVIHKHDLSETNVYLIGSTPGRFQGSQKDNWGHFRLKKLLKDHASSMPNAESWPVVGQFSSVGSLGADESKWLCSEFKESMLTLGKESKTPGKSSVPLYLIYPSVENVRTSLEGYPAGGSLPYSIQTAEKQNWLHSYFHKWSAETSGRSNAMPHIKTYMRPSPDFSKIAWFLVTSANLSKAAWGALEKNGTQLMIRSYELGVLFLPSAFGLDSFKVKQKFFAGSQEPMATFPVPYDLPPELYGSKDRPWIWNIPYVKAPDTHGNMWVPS
#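 Steps: enzyme plus compound, 15 min RT; add biotin/phosphotyrosine-FITC oligonucleotide (15 nM final), react 5 min; add donor/acceptor beads (10 ug/ml final), 10 min; read AlphaScreen. Tdp1 at 1 nM final.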
# TDP1 cell CPT = DT40-hTDP1 cell growth loss with CPT; AID 686979; actives 12% (n = 420,000); Potency, µM (top dose mostly 46.2 µM), for inactives: at the top dose activity change, negative = growth inhibition, usual class: inhibitors; chicken DT40 Tdp1-/-;hTDP1 cells + 20 nM CPT, ATP luminescence, 48 h; note: potency is the fitted concentration of half-maximal effect; % is set by controls: 0 for no effect and ±100 for the full control effect; nearly all actives have a fitted effect of over 55% in size
#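 Cell growth measured by CellTiter-Glo luminescence after a minimum 48 h, 37 C compound exposure with 20 nM CPT in Tdp1-knockout DT40 cells stably expressing hTDP1, seeded 400/well; qHTS titration format.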
# HepG2 tox = kills HepG2 cells in TGF-b inhibitor counter-screen; actives 0.76% (n = 410,000); Potency, µM (doses to about 46.1 µM), for inactives: top-dose activity change, negative = cytotoxicity, hits mostly cytotoxic; HepG2 CAGA-GFP viability, ATP luminescence, 18 h; note: potency is the fitted concentration of half-maximal effect
#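 HepG2 CAGA-GFP cells (1000/well, DMEM with 1% FBS) received compound, then TGF-beta at 500 pg/mL final, and were incubated 18 hours at 37 degrees C. Viability was read by CellTiter-Glo luminescence. Media-only wells were set as complete cell-killing and DMSO as no toxicity.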
# IL1B secr inh = inflammasome signaling inhibition, IL-1 beta readout | THP-1 LPS/ATP IL-1B secretion, AlphaLISA, 16 h; active compounds read low | activity change, % at 57.5 µM | actives 4.7% (n = 360,000) | AID 743279; in the data active = activity change below about -50%; inconclusive = mostly about -30% to -49%; note: % is set by controls: 0 for no effect and ±100 for the full control effect
#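 THP-1 cells pretreated 1 hr with compounds (up to 57.5 uM final), then stimulated with LPS (250 ng/mL final) plus ATP (1.25 mM final); secreted IL-1B measured by AlphaLISA after 16 hr, decreased signal indicating inhibition.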
# * hit, by the source's call; ? = inconclusive; . = no result shown; [ ] = remark or other dose. Unless noted, calls come from the whole dose curve; as a rule, active = well fitted curve in the direction sought with a large enough effect; inconclusive = small, poorly fitted or top-dose-only effect, or another doubt; inactive = no such curve, though single readings can be large; an effect the other way counts as inactive or inconclusive.
SMILES,TDP1 cell noCPT,TGFb inhibitor,TDP1 block,TDP1 cell CPT,HepG2 tox,IL1B secr inh
C=CC(=O)Nc1cccc(Oc2cc(Cl)nc3[nH]ccc23)c1,?,?,0.7%,16.4µM*,-21.2%,-72.5*
Cc1ccc(NC(=O)COC(=O)c2ccc3c(c2)C(=O)N(CCc2ccccc2)C3=O)c(C)c1,6.51µM*,3.9%,5.8%,?,-3.5%,6.3
O=C(CSc1nnc(-c2ccccc2)o1)c1ccc2c(c1)OCCO2,?,-11.2%,4.0%,16.4µM*,11.2%,20.0
Cc1cccc(NC(=O)CN2CCN(CC(=O)Nc3ccc(-c4ccccc4)cc3)CC2)c1C,?,-6.1%,6.6%,?,-7.4%,-10.0
CN1CCN(c2ncc3nc(-c4ccc(Cl)cc4)c(=O)n(C)c3n2)CC1,?,.,.,20.6µM*,.,.
Cc1ccccc1-c1cc2c(nn1)-c1ccccc1C2=O,?,?,5.7%,?,-24.1%,32.3
Cc1cccc(CN2CC34CCC(CC3S2(=O)=O)O4)c1 (stereo unspecified),.,-19.3%,9.1%,.,-1.5%,.
COc1ccc(C(=O)c2ccc(N(C)C)cc2)c(OC)c1,2.82µM*,-1.2%,4.4%,3.16µM*,3.2%,-8.7
Cn1c(=O)c2c(nc(NCc3ccco3)n2Cc2ccc(Cl)cc2Cl)n(C)c1=O,10.3µM*,-0.6%,-3.9%,11.6µM*,-9.2%,33.9
COc1ccccc1OCC(=O)NNC(=O)c1ccoc1C,?,4.9%,5.3%,14.6µM*,4.3%,-8.8
Cc1ccc(OCCSc2nc(-c3ccccc3C)nc3cc(=O)[nH]n23)cc1Cl,16.4µM*,?,5.3%,16.4µM*,-100.5%,.
CSc1ccc(C2CC(=O)Oc3c2c(=O)n(C)c2ccccc32)cc1 (stereo unspecified),-29.4%,3.3%,1.9%,-7.3%,2.6%,.
Cc1ccc(-c2nnn3c2nc(NCc2ccc4c(c2)OCO4)c2ccccc23)cc1,?,-39.2%,-6.4%,?,9.1%,.
O=S1(=O)C2CC3CCC2(CN1Cc1ccccc1)O3 (stereo unspecified),.,-9.2%,5.6%,.,9.6%,.
Cc1cccc(C)c1NC(=O)C(c1cc2ccccc2o1)N1CCC(c2ccccc2)CC1 (stereo unspecified),14.6µM*,.,.,16.4µM*,.,25.4
Cc1cccc(NC(=O)COc2cccc3c(=O)n(C)ccc23)c1C,18.4µM*,0.6%,2.6%,23.1µM*,0.8%,.
O=S(=O)(c1ccccc1)N1CCCCC1CCc1ccccc1 (stereo unspecified),13µM*,15.7%,.,?,-29.5%,-28.8
CCc1[nH]nc(C(=O)N2CCCC(C(=O)c3cccc(OC(C)C)c3)C2)c1C (stereo unspecified),16.4µM*,-22.2%,4.7%,?,-4.4%,?
Cc1ccccc1CNC(=O)C(=O)NCCC1CCCCN1S(=O)(=O)c1cccs1 (stereo unspecified),?,-21.7%,.,18.4µM*,-32.7%,-23.5
Cn1c(SCCOc2ccccc2)nnc1-c1ccc(NC(=O)CCc2ccccc2)cc1,-11.5%,-14.6%,.,2.2%,-18.0%,.
COc1ccc(NC(=O)CN2CCN(C(=O)N3CCOCC3)CC2)cc1,-5.0%,0.1%,0.8%,0.3%,3.55µM*,-13.3
Cc1ccc2c(c1)N(CC(=O)N1CCN(c3nc4ccccc4s3)CC1)C(=O)C(C)O2 (stereo unspecified),?,1.6%,2.3%,?,-17.3%,-8.5
CCN(CC)S(=O)(=O)c1ccc2oc(C(=O)NCC3COc4ccccc4O3)c(C)c2c1 (stereo unspecified),23.1µM*,2.9%,10.9%,?,-29.3%,-9.4
c1ccc(C2=NNC(c3ccccn3)=NN2)nc1,9.2µM*,-13.3%,.,9.2µM*,-36.6%,?
Cc1ccc2[nH]c(=O)c(C3C(C#N)=C(N)Oc4c3ccc3cccnc43)cc2c1 (stereo unspecified),20.6µM*,10µM*,6.1%,20.6µM*,-110.1%,?
SMILES,TDP1 cell noCPT,TGFb inhibitor,TDP1 block,TDP1 cell CPT,HepG2 tox,IL1B secr inh
COc1ccc(S(=O)(=O)NNC(=O)C2Cc3c(ccc4ccccc34)O2)cc1 (stereo unspecified),20.6µM*,-22.4%,0.0%,16.4µM*,-12.8%,21.6
COc1ccc(C2(CNC(=O)/C=C\c3ccco3)CCCC2)cc1OC,29.1µM*,-6.5%,2.8%,18.4µM*,-2.0%,12.9
O=C(Cc1ccc(S(=O)(=O)N2CCOCC2)s1)Nc1ccccc1N1CCOCC1,11.6µM*,-8.9%,5.8%,?,3.8%,25.4
CCOc1ccc(-n2nc3ccc(NC(=O)Cc4ccccc4)cc3n2)cc1,3.66µM*,?,-4.0%[12.3 µM],3.66µM*,-93.4%,.
Cc1c(C)c(C)c(S(=O)(=O)NCCC(=O)N2CCN(Cc3ccc(C#N)cc3)CC2)c(C)c1C,8.2µM*,?,1.8%,16.4µM*,-26.4%,8.2
CC(/C=C/c1cccc([N+](=O)[O-])c1)=N/NC(=O)c1cccnc1,?,?,3.5%,?,-31.5%,-13.9
COc1cc(/C=C/c2ccc(O)cc2)cc(OC)c1,?,-10.1%,5.8%,?,-37.4%,-22.1
COc1ccc(N2CC(C(=O)N[C@H](C(=O)NC(C)c3ccccc3)C(C)C)CC2=O)cc1 (stereo partly specified),4.3%,7.5%,0.9%,1.1%,2.5%,-11.4
CC(/C=C/c1ccccc1F)=N\NC(=O)c1cccc(F)c1,18.4µM*,-14.6%,7.0%,?,-16.8%,-3.9
CCc1c(C)nc(SCc2nc(-c3ccccc3C)no2)[nH]c1=O,?,2.0%,2.7%,?,-14.3%,.
O=C1c2[nH]nc(-c3ccccc3O)c2C(c2ccccc2F)N1Cc1ccco1 (stereo unspecified),?,?,7.3%,?,-64.0%,75.2
Cc1ccc(C)c(NC(=S)N/N=C2\CCc3ccccc32)c1,20.6µM*,?,9.3%,?,-18.1%,77.6
COc1ccc(C(=O)c2ccc(N3CCOCC3)cc2)c(OC)c1,?,-1.4%,3.1%,?,-3.3%,-18.3
COc1ccc(C(C)(C)C)cc1NC(=O)C1CC=CCC1C(=O)O (stereo unspecified),14.6µM*,-1.5%,-9.2%,?,0.6%,26.6
CC(=O)c1cccc(NC(=S)NC(=O)c2ccc(Br)cc2)c1,-13.2%,-0.4%,-1.2%,-5.3%,3.1%,6.0
